Experimental findings from PubChem BioAssay are described below.

Records with an inconclusive call do not appear. Calls of active or inactive are those of the source. Unless noted, no rule for the calls is given here.

Test [1] in a line: rapamycin-like changes in RPL19A-GFP expression – cell-based, S. cerevisiae, multiplex flow cytometry, primary screen (AID 1862; in the data active = percent of DMSO control GFP below about 86%;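 also: lower values mimic rapamycin by blocking the RPL19A rise seen in DMSO cells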). As to conditions: S. cerevisiae RPL19A-GFP strain, flow cytometry fluorescence, 3 h; at 10 µM; stronger effect = lower value. (In flow cytometry, cells or beads pass a laser one at a time.)
Test [2] in a line: TOR pathway GLN3 branch reporter MEP2-GFP changes – S. cerevisiae, multiplex flow cytometry, primary screen (AID 1867;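 active = GFP response, as percent of the DMSO control, above the screen-wide mean plus 3 SD, about 139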;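 also: median GFP channel fluorescence of barcode-gated MEP2-GFP cells measured by flow cytometry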). As to conditions: S. cerevisiae MEP2-GFP strain, 3 h, at 10 µM, stronger effect = higher value.
Test [3] can be described thus: TOR pathway RTG branch CIT2 reporter changes – S. cerevisiae, GFP fusion, multiplex flow cytometry, primary screen (AID 1870;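 active = percent response above a set limit, the screen-wide mean plus 3 SD, cut at about 130% in these data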;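 also: barcoded CIT2-GFP strain pooled with four other GFP strains with rapamycin as positive control; median GFP fluorescence per well over plate mean of DMSO wells so 100% = DMSO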). Particulars: S. cerevisiae CIT2-GFP expression, 3 h, at 10 µM, stronger effect = higher value.
Test [4] is described as follows: TOR pathway LAP4-GFP level changes – S. cerevisiae, multiplex flow cytometry, primary screen (AID 1873;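 active = GFP signal, as percent of the solvent control, above the screen mean plus 3 SD, about 149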). As to conditions: S. cerevisiae LAP4-GFP expression, 3 h, at 10 µM, stronger effect = higher value.
Test [5] is described as follows: reduced mouse 2C T cell binding to pMHC/ICAM-1 vesicles – MLPCN validation set, flow cytometry, LFA-1/ICAM-1 modulator project, pilot screen (AID 2523;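 active = response below a set limit, under 55% cells CD8-positive and vesicle-bound, and CD8 cells' 90th-percentile brightness under 279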;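 as to vesicle binding response: mean PE anti-B7-1 fluorescence of CD8+ cells relative to row control; 100% = QL9-loaded vesicles with DMSO vehicle in the same plate row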). As to conditions: 2C mouse CD8+ T cells, at 7 µM, stronger effect = lower value; double positive events: measured here: CD8+/vesicle+ event percentage.
Test [6] has as its target Integrin beta-1 (Homo sapiens) + Integrin alpha-4 (Homo sapiens) (UniProt P13612+P05556). The test can be described thus: alpha4beta1 integrin LIBS antibody binding reduction – U937 cells, HUTS-21 mAb, flow cytometry, validation set, VLA-4 allosteric modulator project, pilot screen (AID 2674;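 active = inhibition above 50%, about 3 SD of the validation set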;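 also: antibody binding induced by the VLA-4 ligand LDV present at three times its Kd; 0% = LDV ligand with antibody and no compound and 100% = antibody without LDV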). Particulars: HUTS-21 LIBS mAb binding, at 6.7 µM, stronger effect = higher value.
A short description of test [7]: calorie-restriction mimetic ROS inhibitors, yeast – validation compound set, pilot screen (AID 2706;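 active = superoxide response below 65% of plate, a cut near 3 SD across the whole screen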;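 also: yeast exposed to compound for one week at 30 degrees C before staining; 100% = mean of all compound wells on the same plate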). As to conditions: S. cerevisiae aging, superoxide DHE fluorescence; at 10 µM; stronger effect = lower value.
In test [8] the target is Beta-adrenergic receptor kinase 1 (Homo sapiens) (UniProt P25098). The test can be described thus: GRK2 binders displacing RNA aptamer, biochemical, validation, human GRK2, bead flow cytometry (AID 488806;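 active = aptamer binding inhibition above 30%, about 3 SD of noise from non-fluorescent compounds; inactive = inhibition at or below 30%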). As to conditions: bead-bound GRK2, FAM-aptamer displacement, at 10 µM, stronger effect = higher value.
The target of test [9] is AP-2 complex subunit beta (Homo sapiens) (UniProt P63010). Kind of test: beta-arrestin/AP2 interaction blockers – biochemical, validation set, GST-AP2 beads, flow cytometry, pilot screen (AID 504541;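 active = inhibition above 54%, about 3 SD of non-fluorescent compounds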;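 also: AP2 carries R879A mutation and is captured from E. coli lysate; bead-bound FITC arrestin peptide fluorescence measuring arrestin peptide binding to AP2; 0% = DMSO wells and 100% = excess unlabeled arrestin peptide control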). As to conditions: FITC arrestin peptide, at 10 µM, stronger effect = higher value.
A short description of test [10]: cytosolic pH regulators acting via V-ATPase – S. cerevisiae, pHLuorin, HTS validation (AID 504600; in the data active = response above about 15%;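 also: plate controls were DMSO for no effect and reference compound for full effect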). As to conditions: V-ATPase proton transport, at 10 µM, stronger effect = higher value.
Test [11] relates to anti-desmoglein-3 scFv antibody binding to human DSG3. Kind of test: blockers of pathogenic pemphigus antibody–desmoglein-3 binding – biochemical, validation compound set, bead-based, flow cytometry, pilot screen (AID 588368;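 active = binding below the plate cutoff, the plate median minus 3 SD, with a reading above zero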;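 also: signal is the median channel fluorescence of bead-bound GFP antibody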). Particulars: Protein G beads, DSG3-Fc, scFv-GFP binding, at 10 µM, stronger effect = lower value.
A short description of test [12]: Nile Red efflux blockade in pump-expressing yeast – validation compound set, multiplex, phenotypic, pilot screen (AID 588506;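 active = efflux inhibition above 0.42, the validation set average plus 4 SD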;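 also: Nile Red retained in cells so higher fluorescence means more efflux inhibition; 0 = negative control wells and 1 = enniatin B 25 µM full block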). As to conditions: S. cerevisiae pump-expressing triplex, Nile Red efflux flow cytometry; at 10 µM; stronger effect = higher value.
The target in test [13] is ATP-binding cassette sub-family B member 6 (Homo sapiens) (UniProt Q9NP58). Kind of test: blockers of ABCB6-driven porphyrin uptake – K562-ABCB6 cells, flow cytometry, validation set, pilot screen (AID 588550;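 active = inhibition above the screen-wide mean plus 3 SD, about 51%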;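 also: 0% = DMSO wells and 100% = benzethonium chloride 70 µM positive control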). Particulars: K562-ABCB6 porphyrin accumulation, 1 h, at 10 µM, stronger effect = higher value.
Test [14] is described as follows: AML differentiation inducers, ER-HoxA9 marrow cells – cell-based, GFP/MAC1 double positive, flow cytometry, validation set, primary screen (AID 588685;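 active = differentiation response of at least 50%, scaled between solvent and reference control, from cells with both markers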;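 also: compound exposure lasts four days before antibody staining and flow analysis; 0% = DMSO wells and 100% = 5 µM fulvestrant positive control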). Particulars: stronger effect = higher value.
Test [15] concerns Botulinum neurotoxin type F light chain protease (Clostridium botulinum). The test can be described thus: Clostridium botulinum type F light chain protease inhibitors, microsphere substrate cleavage, validation (AID 588459). Particulars: multiplex microsphere protease substrate cleavage assay, flow cytometry; at 10 µM; stronger effect = higher value.
Test [16] has as its target Botulinum neurotoxin type A (Clostridium botulinum) (UniProt P0DPI0). Kind of test: BoNT/A light chain protease inhibitors, biochemical, multiplex microsphere flow cytometry, validation set (AID 588460). Particulars: at 10 µM, stronger effect = higher value.
Test [17] concerns the target Lethal factor (Bacillus anthracis) (UniProt P15917). Kind of test: Bacillus anthracis lethal factor inhibition, microsphere flow cytometry protease assay, validation at 10 µM (AID 588461). Particulars: multiplex microsphere protease cleavage assay, stronger effect = higher value.

Beta-adrenergic receptor kinase 1 (Homo sapiens), sequence (P25098 whole entry, looked up): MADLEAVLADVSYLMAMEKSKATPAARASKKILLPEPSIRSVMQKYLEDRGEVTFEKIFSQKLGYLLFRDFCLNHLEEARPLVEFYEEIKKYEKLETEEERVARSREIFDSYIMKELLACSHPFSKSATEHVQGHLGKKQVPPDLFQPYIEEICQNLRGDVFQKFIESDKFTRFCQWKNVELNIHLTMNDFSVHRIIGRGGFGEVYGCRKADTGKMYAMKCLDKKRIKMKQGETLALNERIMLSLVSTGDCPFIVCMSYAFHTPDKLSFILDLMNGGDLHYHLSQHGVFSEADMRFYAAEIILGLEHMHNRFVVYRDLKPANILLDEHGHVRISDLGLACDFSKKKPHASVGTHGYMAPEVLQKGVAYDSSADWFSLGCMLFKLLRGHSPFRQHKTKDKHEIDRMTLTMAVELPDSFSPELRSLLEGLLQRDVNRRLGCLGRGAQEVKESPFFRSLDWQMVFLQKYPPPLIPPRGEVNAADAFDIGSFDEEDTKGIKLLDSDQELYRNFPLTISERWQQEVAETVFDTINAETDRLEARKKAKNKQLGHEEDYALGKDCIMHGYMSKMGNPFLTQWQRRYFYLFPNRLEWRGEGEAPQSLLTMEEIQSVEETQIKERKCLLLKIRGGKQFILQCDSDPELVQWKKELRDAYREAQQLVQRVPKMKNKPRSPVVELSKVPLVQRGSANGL
Botulinum neurotoxin type A (Clostridium botulinum), sequence (P0DPI0 whole entry, looked up): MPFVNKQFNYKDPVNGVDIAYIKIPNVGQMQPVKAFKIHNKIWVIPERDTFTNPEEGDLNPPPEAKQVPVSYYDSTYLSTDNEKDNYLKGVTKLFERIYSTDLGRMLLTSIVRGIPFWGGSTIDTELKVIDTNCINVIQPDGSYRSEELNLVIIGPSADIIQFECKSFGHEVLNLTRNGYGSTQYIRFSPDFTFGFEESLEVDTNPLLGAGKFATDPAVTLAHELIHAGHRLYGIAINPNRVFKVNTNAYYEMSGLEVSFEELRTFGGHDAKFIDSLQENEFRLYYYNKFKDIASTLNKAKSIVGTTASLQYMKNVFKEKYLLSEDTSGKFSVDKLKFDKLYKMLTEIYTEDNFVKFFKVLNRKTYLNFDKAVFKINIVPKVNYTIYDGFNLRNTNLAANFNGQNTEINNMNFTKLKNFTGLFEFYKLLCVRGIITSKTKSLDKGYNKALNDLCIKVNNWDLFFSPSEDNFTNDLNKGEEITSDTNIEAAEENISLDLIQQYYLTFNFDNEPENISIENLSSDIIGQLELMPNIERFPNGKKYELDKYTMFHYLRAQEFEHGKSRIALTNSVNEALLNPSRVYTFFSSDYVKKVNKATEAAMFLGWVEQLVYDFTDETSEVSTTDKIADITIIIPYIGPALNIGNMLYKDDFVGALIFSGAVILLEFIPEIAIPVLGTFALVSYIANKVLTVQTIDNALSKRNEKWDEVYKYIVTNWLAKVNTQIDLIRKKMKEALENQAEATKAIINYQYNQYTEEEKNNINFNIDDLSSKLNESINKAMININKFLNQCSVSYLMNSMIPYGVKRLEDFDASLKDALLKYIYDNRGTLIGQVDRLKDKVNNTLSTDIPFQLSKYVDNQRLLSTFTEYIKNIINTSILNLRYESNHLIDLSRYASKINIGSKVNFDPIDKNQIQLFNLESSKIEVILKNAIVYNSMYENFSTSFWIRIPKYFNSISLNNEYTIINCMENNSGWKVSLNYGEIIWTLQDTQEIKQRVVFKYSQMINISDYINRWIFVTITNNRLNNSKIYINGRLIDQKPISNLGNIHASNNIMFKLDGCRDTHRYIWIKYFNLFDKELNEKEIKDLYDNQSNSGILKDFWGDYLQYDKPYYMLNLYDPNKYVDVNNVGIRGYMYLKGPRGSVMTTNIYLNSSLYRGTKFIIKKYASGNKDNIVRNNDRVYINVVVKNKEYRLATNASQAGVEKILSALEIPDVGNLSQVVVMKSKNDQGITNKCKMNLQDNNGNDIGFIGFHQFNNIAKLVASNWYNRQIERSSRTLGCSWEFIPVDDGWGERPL
Lethal factor (Bacillus anthracis), sequence (P15917 whole entry, looked up): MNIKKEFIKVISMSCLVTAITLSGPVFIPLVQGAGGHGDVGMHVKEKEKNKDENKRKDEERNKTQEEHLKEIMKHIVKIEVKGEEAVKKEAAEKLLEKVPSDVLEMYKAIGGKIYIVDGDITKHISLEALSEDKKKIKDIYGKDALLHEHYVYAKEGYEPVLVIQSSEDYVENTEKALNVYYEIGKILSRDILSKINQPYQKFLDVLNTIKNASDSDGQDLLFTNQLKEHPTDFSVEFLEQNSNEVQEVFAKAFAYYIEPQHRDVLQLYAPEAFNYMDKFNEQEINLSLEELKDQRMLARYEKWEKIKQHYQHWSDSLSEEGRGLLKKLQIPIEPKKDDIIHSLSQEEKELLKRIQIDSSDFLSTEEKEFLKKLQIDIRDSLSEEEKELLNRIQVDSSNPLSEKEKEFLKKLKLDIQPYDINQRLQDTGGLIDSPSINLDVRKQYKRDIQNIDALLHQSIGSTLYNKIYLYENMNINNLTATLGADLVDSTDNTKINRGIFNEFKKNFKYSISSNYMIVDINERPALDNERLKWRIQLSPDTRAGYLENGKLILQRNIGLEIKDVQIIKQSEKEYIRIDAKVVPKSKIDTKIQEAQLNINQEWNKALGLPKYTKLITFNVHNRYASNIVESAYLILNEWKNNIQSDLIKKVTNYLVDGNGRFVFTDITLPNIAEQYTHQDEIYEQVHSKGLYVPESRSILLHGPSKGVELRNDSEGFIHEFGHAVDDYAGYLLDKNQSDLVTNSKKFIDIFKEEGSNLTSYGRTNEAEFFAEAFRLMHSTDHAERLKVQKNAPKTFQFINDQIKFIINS
Integrin beta-1 (Homo sapiens) + Integrin alpha-4 (Homo sapiens), sequence (P05556 whole entry, looked up): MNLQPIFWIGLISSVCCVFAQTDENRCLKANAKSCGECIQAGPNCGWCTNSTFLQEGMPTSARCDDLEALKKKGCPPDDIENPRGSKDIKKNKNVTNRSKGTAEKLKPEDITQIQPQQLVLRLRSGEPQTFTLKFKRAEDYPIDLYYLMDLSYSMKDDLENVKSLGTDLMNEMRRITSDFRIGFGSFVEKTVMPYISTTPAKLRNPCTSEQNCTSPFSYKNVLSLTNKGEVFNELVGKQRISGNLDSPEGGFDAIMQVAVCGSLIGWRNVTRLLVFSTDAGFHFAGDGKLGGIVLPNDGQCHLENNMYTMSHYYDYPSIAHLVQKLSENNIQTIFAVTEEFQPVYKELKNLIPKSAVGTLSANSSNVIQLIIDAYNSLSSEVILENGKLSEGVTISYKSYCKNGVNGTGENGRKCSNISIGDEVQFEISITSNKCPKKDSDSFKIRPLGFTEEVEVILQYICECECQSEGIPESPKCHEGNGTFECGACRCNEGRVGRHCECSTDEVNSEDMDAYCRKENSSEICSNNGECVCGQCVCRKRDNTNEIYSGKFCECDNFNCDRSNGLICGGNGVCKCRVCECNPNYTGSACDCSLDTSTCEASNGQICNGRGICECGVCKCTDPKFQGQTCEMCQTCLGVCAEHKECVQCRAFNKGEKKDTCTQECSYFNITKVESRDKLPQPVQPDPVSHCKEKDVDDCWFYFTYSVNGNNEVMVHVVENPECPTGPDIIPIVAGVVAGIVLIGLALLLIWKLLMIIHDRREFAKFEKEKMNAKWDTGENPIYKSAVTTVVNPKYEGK
Integrin beta-1 (Homo sapiens) + Integrin alpha-4 (Homo sapiens), sequence (P13612 whole entry, looked up): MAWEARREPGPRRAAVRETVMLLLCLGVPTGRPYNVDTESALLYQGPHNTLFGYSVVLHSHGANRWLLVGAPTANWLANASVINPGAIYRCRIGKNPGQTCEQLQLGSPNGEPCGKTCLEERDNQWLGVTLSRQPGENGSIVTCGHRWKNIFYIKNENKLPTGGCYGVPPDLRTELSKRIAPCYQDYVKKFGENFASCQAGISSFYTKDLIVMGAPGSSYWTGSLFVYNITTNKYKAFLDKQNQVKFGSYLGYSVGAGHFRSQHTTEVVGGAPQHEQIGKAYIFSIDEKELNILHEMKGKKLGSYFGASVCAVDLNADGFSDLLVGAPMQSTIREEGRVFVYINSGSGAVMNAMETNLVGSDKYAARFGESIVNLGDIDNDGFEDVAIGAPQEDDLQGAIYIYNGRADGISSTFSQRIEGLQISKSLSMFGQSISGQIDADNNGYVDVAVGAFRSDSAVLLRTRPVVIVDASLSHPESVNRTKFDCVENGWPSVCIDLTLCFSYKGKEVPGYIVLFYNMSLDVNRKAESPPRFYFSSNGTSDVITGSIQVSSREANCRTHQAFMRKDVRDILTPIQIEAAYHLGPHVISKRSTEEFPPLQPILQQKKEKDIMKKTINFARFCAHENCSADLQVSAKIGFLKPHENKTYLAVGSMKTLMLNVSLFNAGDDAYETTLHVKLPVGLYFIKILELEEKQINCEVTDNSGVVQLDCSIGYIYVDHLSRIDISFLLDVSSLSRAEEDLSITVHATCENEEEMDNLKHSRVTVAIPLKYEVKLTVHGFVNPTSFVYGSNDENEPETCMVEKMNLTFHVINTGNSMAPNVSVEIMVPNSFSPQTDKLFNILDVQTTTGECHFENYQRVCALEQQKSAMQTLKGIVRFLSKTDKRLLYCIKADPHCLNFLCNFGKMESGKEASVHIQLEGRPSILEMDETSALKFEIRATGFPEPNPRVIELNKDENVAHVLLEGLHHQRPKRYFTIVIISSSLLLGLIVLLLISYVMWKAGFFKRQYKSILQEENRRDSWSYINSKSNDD

As for `CN[C@H](C)[C@H](O)c1ccccc1`, in test [1], the percent of DMSO control GFP was 90.2% (inactive). Besides, the GFP response vs DMSO was 131% (inactive) in test [2] and 87.5% (inactive) in test [4]. Besides, the percent response of DMSO control in test [3] is 102% (inactive). Further, the double positive events in test [5] was 53.3%. Besides, in test [5], the vesicle binding response was 176% (inactive). Moreover, the inhibition in test [6] is 8.4% (inactive); in test [9] it was 39.6% (inactive); in test [13] it was 5% (inactive). Moreover, the superoxide response (% of plate) in test [7] was 97.6% (inactive). Also, the aptamer binding inhibition in [8] is 4% (inactive). In test [10], the response was -4.76% (inactive). Moreover, the binding (% of control) in test [11] was 102% (inactive). Also, the efflux inhibition (fraction of control) in test [12] was 0.27 (inactive). In addition, in test [14], the differentiation response is -0.82% (inactive).
Consider `O=C(O)CCCc1ccc(N(CCCl)CCCl)cc1`, for which, in test [1], the percent of DMSO control GFP was 101% (inactive). In addition, the GFP response vs DMSO in [2] was 103% (inactive); in test [4], 97.4% (inactive). Further, the percent response of DMSO control in test [3] is 98.8% (inactive). For the same compound, in test [5], the double positive events was determined as 63.4%. Besides, the vesicle binding response in test [5] was 148% (inactive). Moreover, the inhibition was 23.1% (inactive) in test [6]; 1.29% (inactive) in test [9]; -4% (inactive) in test [15]; -2.1% (inactive) in [16]; -3.4% (inactive) in test [17]; 8% (inactive) in [13]. The superoxide response (% of plate) in test [7] was 93.9% (inactive). For the same compound, in test [8], the aptamer binding inhibition was 4% (inactive). Further, the response in test [10] is -5.67% (inactive). In test [11], the binding (% of control) is 105% (inactive). Besides, the efflux inhibition (fraction of control) in test [12] was 0.48 (active). The differentiation response in test [14] was 17.6% (inactive).
With `Cc1cccc(C)c1NC1=NCCCS1`, in [1], the percent of DMSO control GFP is 94.7% (inactive). The results for the GFP response vs DMSO in test [2] and in test [4] were 104% (inactive) and 91.3% (inactive), respectively. Besides, the percent response of DMSO control in test [3] is 94.9% (inactive). Besides, the double positive events in test [5] was 62.8%. In addition, the vesicle binding response in test [5] was 180% (inactive). Also, the inhibition in test [6] is 13.8% (inactive); in test [9], 15.3% (inactive); in test [15], -2.3% (inactive); in test [16] it was -0.6% (inactive); in test [17] it was 1.9% (inactive); in test [13] it was 5% (inactive). Besides, the superoxide response (% of plate) in test [7] is 97.2% (inactive). The aptamer binding inhibition in test [8] is 2% (inactive). Moreover, in test [10], the response is 1.52% (inactive). Moreover, the binding (% of control) in test [11] is 102% (inactive). Also, the efflux inhibition (fraction of control) in test [12] is 0.18 (inactive). In addition, the differentiation response in [14] is -9.89% (inactive).
Regarding `CCNC(=S)N(C)CCc1cc2c(c(OC)c1C=C1C(=O)N(C)C(=O)N(C)C1=O)OCO2`, in [1], the percent of DMSO control GFP is 98.1% (inactive). Also, the GFP response vs DMSO in test [2] is 95.9% (inactive); in [4], 96.4% (inactive). Moreover, in test [3], the percent response of DMSO control is 91% (inactive). This compound also showed a double positive events in test [5] of 62.5%. In test [5], the vesicle binding response was 168% (inactive). Moreover, the inhibition in test [6] is 15.6% (inactive); in [9] it was 27.6% (inactive); in test [15] it was 1.8% (inactive); in test [16], 1.4% (inactive); in test [17], 1.3% (inactive); in test [13] it was -16% (inactive). The superoxide response (% of plate) in test [7] was 89.1% (inactive). Also, the aptamer binding inhibition in test [8] was 4% (inactive). Also, the response in test [10] is -7.44% (inactive). The binding (% of control) in test [11] is 100% (inactive). In [12], the efflux inhibition (fraction of control) was -0.16 (inactive). For the same compound, the differentiation response in test [14] is 6.26% (inactive).

The term inhibition denotes the change of the read-out against control, counted positive when it falls.
